Laboratory results reported in paper PMC12864922, “TDP-43 directly inhibits mRNA accumulation in neurites through modulation of mRNA stability”.
In all, about 9,900 sequences were measured (“r (bound/input frequency ratio)”: median about 0.7, highest 2% from about 6.5 on). The sample holds the highest values, similar sequences and a random draw of the others, so the mix is not that of the screen.

B1: ENSMUSG00000029636.13|Wasf3 (ssRNA)
RNA: GGGAGUUCUACAGUCCGACGAUCGCUUCGAUAUCCGCAUGCUAGUUUGAUGAGAAUGACUGGUCUGACUGAGGCACAAGGGCCAGGCGACCAGUGGACAGCCAGGGCCCCAUAUGCAAGUGUGUUAGGAGCUCCUGUGCUCUCUGCACCCUCACAGUGGUAUUUCCCUGUAGCUUUAGUCCCUUUUGUAUUAACAGUGUGAUUUGCUUCUGCACAUCCUUCUGGAUUUGUUGAGUAUUUACUGUGUAAUACUUAAGUGCCACAGAACACAGCACACCGUGCUGCACACCAGGAAACUCGCAGUCUCUUGCGGUCGCACUAGUGUGGAAUUCUCGGGUGUCAAGG
B2: ENSMUSG00000061578.1299|Ksr2 (ssRNA)
RNA: GGGAGUUCUACAGUCCGACGAUCGCUUCGAUAUCCGCAUGCUACGUGUUGCUGGGUCCCAGGGGAUUGGCUGUAGUUAAUUAAAAGCACCUGUCUCUGUCAUCUCUGCACCCAACUGAAUCUCCCACCCUCAAGUGUACCUCUCAGGAUAUCCCCAGGCACACGAAGAUGGAAUGGAAAGCCAGUGGGUAUCUCCCACCCACUUAGAUGCUGAUGGCCUGGGACUAUAAACAGGGACAGUUGGGUCUCCUAAGGAAUAGCUUCCAGGUCCAGGAUGCUGGCAUCUCCCAGAGAGAACUCCAUCCUCUUGCGGUCGCACUAGUGUGGAAUUCUCGGGUGUCAAGG
B3: ENSMUSG00000090935.112|Synj2bp (ssRNA)
RNA: GGGAGUUCUACAGUCCGACGAUCGCUUCGAUAUCCGCAUGCUAGUUCCUGUAGCUAUGGUGCUGCUACCAGUGUUUGCCCUCACCAUGGUAGCAGUUUGGGCCUUCGUGAGAUACCGAAAGCAGCUUUGAAAUGCUUGCUGUCUUCCAGUGUGUCCAAUGAACUCUCUCUCUCACUCACCAUCUCUGACAUCCUCCCAUAUUCUUUCUCCUCCACAUAGCCAAUACAAGAUUUAAAGUGACUGCUUAUCACCCAAAACCCUGCUAUUCAAAAUCUCCUAUUCUAAUGGAAGAGUACAGGGGUUCUCUUGCGGUCGCACUAGUGUGGAAUUCUCGGGUGUCAAGG
B4: ENSMUSG00000034801.219|Sos2|230:238 (ssRNA)
RNA: GGGAGUUCUACAGUCCGACGAUCGCUUCGAUAUCCGCAUGCUAUCUGCUAUUUGACUAAUUUGUAAGUCUGGAACAAAAGUGUCUUAUGGCAUAAGAACCAACUGCCAUUGUCAAACCUAUUAACUGUCUUUAAUCUCGUGUUAACUGAAAUUUUUGAAAAGUUUUUCCAGAUUAGUAAUAUUUAAACAGAAAAUACUUUAAAAAGCUUUAUUAAAUUUUUUAAUCAGGAUAAAGCUUUGCCAUUUGGAUACUAUCAUUCAAAGUGAUCAAGCAUACAUACUUAUGCUGAUAGUGCAGUAGCACUCUUGCGGUCGCACUAGUGUGGAAUUCUCGGGUGUCAAGG
B5: ENSMUSG00000028439.106|Fam219a|156:160 (ssRNA)
RNA: GGGAGUUCUACAGUCCGACGAUCGCUUCGAUAUCCGCAUGCUACCCUCAUCUCCAGAUGGGAAGCCUGGCAGCGCUGUCCAAAGGGAUACUGUCUCUCCAUUAGAUAACUCCUUCCACUGUCUCCCUCCCCCGCUUUCUUACUUUCUGAGGGUUGGGAAGGUAAGAUGGGCCUUAGAGAGAAGCCAGGUUUGGGGAUGCAUACACCUGUUCUCACCGGUCUCUAACCAGUGCAUCUGUCUCUCUGCCUCAUCCCCACACCGCCCUGCCACCCCCAGUCUUCUGUCUAUUGGUUCCAGGCUGGACUCUUGCGGUCGCACUAGUGUGGAAUUCUCGGGUGUCAAGG
B6: ENSMUSG00000061578.55|Ksr2 (ssRNA)
RNA: GGGAGUUCUACAGUCCGACGAUCGCUUCGAUAUCCGCAUGCUACACGCUGGACCAGUGUGUGCGCAUGUGUCUACACAUGGACAGGGCCAACUGCUAUCCUUCUGCCUGGACGAGCCAGCUGUGGAGUGUCCCAGCUGUGCUAUCCUGGAACACAGAACCAGGAUGGAACCAGAAACAAUACACCUGCUCCGUUGUCAAGGCUUCUAGGCCAAGGUCAGGGUAGGGAGGUGGGGUGGGUUAAACUUGCAAACAUCUGAUUUUAGAGGUCCCAUUCCAAGAUGGAAGUCACCGGUUGCCGCUGACUCUUGCGGUCGCACUAGUGUGGAAUUCUCGGGUGUCAAGG
B7: ENSMUSG00000031028.274|Tub (ssRNA)
RNA: GGGAGUUCUACAGUCCGACGAUCGCUUCGAUAUCCGCAUGCUAAAAAAGUAGAGUCAUGUAGAGUCAUGCUUUGAAUAUGUGGGUCAUGCUUUAGAUAUGAAGAGGCUAUGCAGGUAAGGAGGCUGGAUUGAUGUAAAUGGAAGUAGUACUUUAAGAAAGCUCUAGAUUUCCCAGGUUGGACACUCGACGAAAGGCACACCUGCUGCAGCAGGUUCUGACACACCUGAGCCAUACAUUGCCAUCAGAGAACCCUCAGCGAGGUAGCCUUUGUUUACAGUCUAGUUUCUAGAGGGCAGUAGGACCUCUUGCGGUCGCACUAGUGUGGAAUUCUCGGGUGUCAAGG
B8: ENSMUSG00000031028.129|Tub|126:130;202:207 (ssRNA)
RNA: GGGAGUUCUACAGUCCGACGAUCGCUUCGAUAUCCGCAUGCUACCAAAUAUCUGAGUGGAUGGGGAUGAUAGGAGUCAUCCAGUAGACUCCCUACAUCAGGGCUCUCAGCAGCCCCAGCACAACACCUAUGACACACACACAGGAUCUAGGUCACCAUUCAAGUAAUGCAUACCUUCAGGAAGAAUGUCCUCUCUGGGAAGACUCAGCUCCCAUUAUUGCCAGCAUGCCAUGAUCAGUGAGGGCACACACCCAUGCUUAGGGGGAUGGCGCAGGGUGAGGGGAGCAGAGGAUAUUUUAGGGCCCUCUUGCGGUCGCACUAGUGUGGAAUUCUCGGGUGUCAAGG
B9: ENSMUSG00000004113.208|Cacna1b|46:50;236:240 (ssRNA)
RNA: GGGAGUUCUACAGUCCGACGAUCGCUUCGAUAUCCGCAUGCUACAUCGGGUGGAUUGGGUGGGAGCUGCUCAGAGCAGCACGGGGGCUACACACUUAGGGACAUUGACAGUGUCCAUCAGCAUGUCAGAGAAGCAGCUGUAGUGCCCGUGUUUCUCCCUGAGUCAUGGGUUCUGAAGAAGCCAGAGCGGCACAAUGCGUGCUUGCAUGAGGCACUUUCAGCCUUUUUAAAUCUGACUCUCAGGGAUGGGAUGCCUGCCAAGUAGGGUGUAAUCUCUGUACACAUUUUAAAACAACAACAACAACUCUUGCGGUCGCACUAGUGUGGAAUUCUCGGGUGUCAAGG
B10: ENSMUSG00000022095.101|Fam160b2 (ssRNA)
RNA: GGGAGUUCUACAGUCCGACGAUCGCUUCGAUAUCCGCAUGCUAUGCUCUACCCUCCUGGAGGCUGUUGCAAAAUUCCCAACUGCCUCCUGGCAGAGGCCCAAAGUAUGCUCUGCGCCCAGGCGGGGGCAGCUGCUAACAAGAGCCCUGGCGCAGCUGCAGCCAGGGCAGGCGAGAGCCUUGGAGCUGGGUGCCAGGCUCCAGCUCCAGCUCCAGCUGGUUCCUCUCUGGCGCCUUCUGAACCCGUCUCAGCAAGUCCGAAACACCUGGGCAGAGAGGUCAUUGACCAGGGAUGGGGGCCCUUGCUCUUGCGGUCGCACUAGUGUGGAAUUCUCGGGUGUCAAGG
B11: ENSMUSG00000028439.160|Fam219a (ssRNA)
RNA: GGGAGUUCUACAGUCCGACGAUCGCUUCGAUAUCCGCAUGCUACCAGGCUUCCAGAAAGGCUCUUCAAGAGCAAGCUUAAGGAAAUACAGUGAGCCAAGUGGCUGUAUGAUAUGGUAUGGUAUGGUAUGGUAUGGUAUGGUAUGGUAUGCACAUGUGUGUGCAUGUGUGUGUGCCUGUGUGUGUGCGUGUGCGUGUGUGUAUGUGUGUGCGUGUGUGUGUGUGUGUGUUGUACCCGAGUGUGUGUUGAGCCUAUCUGUCCAGGGAACCAGAUUGGUGUCCGAGAUGAGGAAAUGGCUGUGGCCCUCUUGCGGUCGCACUAGUGUGGAAUUCUCGGGUGUCAAGG
B12: ENSMUSG00000028439.158|Fam219a (ssRNA)
RNA: GGGAGUUCUACAGUCCGACGAUCGCUUCGAUAUCCGCAUGCUAAAAGUCCAGGAGCCAGGCUUCCAGAAAGGCUCUUCAAGAGCAAGCUUAAGGAAAUACAGUGAGCCAAGUGGCUGUAUGAUAUGGUAUGGUAUGGUAUGGUAUGGUAUGGUAUGGUAUGCACAUGUGUGUGCAUGUGUGUGUGCCUGUGUGUGUGCGUGUGCGUGUGUGUAUGUGUGUGCGUGUGUGUGUGUGUGUGUUGUACCCGAGUGUGUGUUGAGCCUAUCUGUCCAGGGAACCAGAUUGGUGUCCGAGAUGAGGAACUCUUGCGGUCGCACUAGUGUGGAAUUCUCGGGUGUCAAGG
B13: ENSMUSG00000028439.161|Fam219a (ssRNA)
RNA: GGGAGUUCUACAGUCCGACGAUCGCUUCGAUAUCCGCAUGCUAUUCCAGAAAGGCUCUUCAAGAGCAAGCUUAAGGAAAUACAGUGAGCCAAGUGGCUGUAUGAUAUGGUAUGGUAUGGUAUGGUAUGGUAUGGUAUGGUAUGCACAUGUGUGUGCAUGUGUGUGUGCCUGUGUGUGUGCGUGUGCGUGUGUGUAUGUGUGUGCGUGUGUGUGUGUGUGUGUUGUACCCGAGUGUGUGUUGAGCCUAUCUGUCCAGGGAACCAGAUUGGUGUCCGAGAUGAGGAAAUGGCUGUGGCCUGGGAACUCUUGCGGUCGCACUAGUGUGGAAUUCUCGGGUGUCAAGG
B14: ENSMUSG00000028439.159|Fam219a (ssRNA)
RNA: GGGAGUUCUACAGUCCGACGAUCGCUUCGAUAUCCGCAUGCUACAGGAGCCAGGCUUCCAGAAAGGCUCUUCAAGAGCAAGCUUAAGGAAAUACAGUGAGCCAAGUGGCUGUAUGAUAUGGUAUGGUAUGGUAUGGUAUGGUAUGGUAUGGUAUGCACAUGUGUGUGCAUGUGUGUGUGCCUGUGUGUGUGCGUGUGCGUGUGUGUAUGUGUGUGCGUGUGUGUGUGUGUGUGUUGUACCCGAGUGUGUGUUGAGCCUAUCUGUCCAGGGAACCAGAUUGGUGUCCGAGAUGAGGAAAUGGCUCUCUUGCGGUCGCACUAGUGUGGAAUUCUCGGGUGUCAAGG
B15: ENSMUSG00000028439.162|Fam219a (ssRNA)
RNA: GGGAGUUCUACAGUCCGACGAUCGCUUCGAUAUCCGCAUGCUAAAAGGCUCUUCAAGAGCAAGCUUAAGGAAAUACAGUGAGCCAAGUGGCUGUAUGAUAUGGUAUGGUAUGGUAUGGUAUGGUAUGGUAUGGUAUGCACAUGUGUGUGCAUGUGUGUGUGCCUGUGUGUGUGCGUGUGCGUGUGUGUAUGUGUGUGCGUGUGUGUGUGUGUGUGUUGUACCCGAGUGUGUGUUGAGCCUAUCUGUCCAGGGAACCAGAUUGGUGUCCGAGAUGAGGAAAUGGCUGUGGCCUGGGAAAUCAGUCUCUUGCGGUCGCACUAGUGUGGAAUUCUCGGGUGUCAAGG

Each binder was assayed against TDP-43 (Homo sapiens, UniProt Q13148 1-414) (assay: RNA Bind-n-Seq with designed 260-mer pool; 25 mM Tris-HCl, 150 mM KCl, 3 mM MgCl2, BSA (printed 500 mg/mL), 20 units/mL SUPERase IN; pH not stated; 500 nM RNA pool, 1 h, 4 C; TDP-43 5, 50, 500 nM; high values mean tight binding). Conditions: protein: recombinant; tags: SBP (GST cleaved off with PreScission; pGEX-GST-SBP).
Chain of TDP-43 (Q13148 whole entry): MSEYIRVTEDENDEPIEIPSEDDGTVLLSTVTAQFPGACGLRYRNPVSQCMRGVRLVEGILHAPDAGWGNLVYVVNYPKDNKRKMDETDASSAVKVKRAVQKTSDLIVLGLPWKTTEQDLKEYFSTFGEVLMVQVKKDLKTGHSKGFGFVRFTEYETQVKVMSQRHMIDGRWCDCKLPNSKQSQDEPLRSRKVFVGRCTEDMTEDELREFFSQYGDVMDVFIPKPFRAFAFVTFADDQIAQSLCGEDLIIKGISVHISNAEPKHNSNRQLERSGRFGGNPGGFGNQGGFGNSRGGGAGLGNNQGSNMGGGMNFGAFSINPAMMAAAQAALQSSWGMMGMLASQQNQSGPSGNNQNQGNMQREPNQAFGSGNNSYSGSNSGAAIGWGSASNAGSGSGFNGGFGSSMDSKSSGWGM
Summary of the method: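 An in vitro-transcribed pool of 260-nt 3′ UTR oligos (500 nM) was incubated for 1 h at 4 °C with recombinant SBP-tagged TDP-43 at 5, 50 or 500 nM held on streptavidin beads. The buffer contained 25 mM Tris-HCl, 150 mM KCl, 3 mM MgCl2, BSA and SUPERase IN. Biotin-eluted bound RNA was sequenced, and binding, R, is each oligo's normalized read abundance in the bound sample over that in input.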
For B1, the binding signal was 0.391 R (bound/input frequency ratio). B2 was tested, and the binding signal was 0.299 R (bound/input frequency ratio). B3 was tested, and the binding signal was 2.02 R (bound/input frequency ratio). With B4 the binding signal was 0.0202 R (bound/input frequency ratio). For B5, the binding signal was 0.353 R (bound/input frequency ratio). In the case of B6, the binding signal is reported as 0.378 R (bound/input frequency ratio). With B7 the binding signal was 0.687 R (bound/input frequency ratio). B8 was tested, and the binding signal was 0.668 R (bound/input frequency ratio). With B9 the binding signal was 0.881 R (bound/input frequency ratio). With B10 the binding signal was 0.743 R (bound/input frequency ratio). In the case of B11, the binding signal is reported as 6.51 R (bound/input frequency ratio). B12 was tested, and the binding signal was 6.13 R (bound/input frequency ratio). B13 was tested, and the binding signal was 8.09 R (bound/input frequency ratio). In the case of B14, the binding signal is reported as 7.39 R (bound/input frequency ratio). With B15 the binding signal was 8.11 R (bound/input frequency ratio).
